{"source": "ChEMBL document CHEMBL1157539", "about": "“Thousands of chemical starting points for antimalarial lead identification” (Nature, 2010)"}
{"tested_on": "HepG2", "assay": "GSK_TCMDC: Percent inhibition of human HepG2 cell line. Test compounds present at 10uM.", "format": "functional", "units": {"Inhibition": "%"}}
{"compound": "COc1ccc(-c2ccc(CNC(=O)c3ccc(C#N)cc3)c(F)c2)cc1CN1CCCN(C)CC1.O=C(O)C(F)(F)F", "Inhibition": 6}
{"compound": "CC(C)(C)NS(=O)(=O)c1cc(C(=O)N2CCC(CCN3CCC(C(=O)c4ccc(F)cc4)CC3)(c3cccc(F)c3)CC2)c(Cl)cc1F", "Inhibition": 0}
{"compound": "CN1CCCN(Cc2ccc(-c3ccc(NC(=O)c4ccc(C#N)cc4)cc3)cc2)CC1.O=C(O)C(F)(F)F", "Inhibition": 30}
{"compound": "Cl.NC1=NC(CCc2ccccc2)N(c2ccc(Cl)cc2)C(N)=N1", "note": "(stereo not given)", "Inhibition": 2}
{"compound": "CC(C)C[C@H](NC(=O)c1ccc(OCCN2CCOCC2)cc1)C(=O)N[C@H](/C=N/N1CCN(C)C1=O)CCc1ccccc1", "Inhibition": 3}
{"compound": "COCCNCc1ccc(-c2cccc(CNc3ccc(OC)cc3)c2)cc1.O=C(O)C(F)(F)F", "Inhibition": 16}
{"compound": "CCCCCCc1c(C)nc2cc(OC)ccc2c1O", "Inhibition": 10}
{"compound": "COc1cc2nc(NCc3nc4ccccc4[nH]3)nc(N)c2cc1OC.Cl", "Inhibition": 3}
{"compound": "Cc1ccccc1CNc1ccc2nc(N)nc(N)c2c1", "Inhibition": 59}
{"compound": "Cc1c(CNCCCNc2nc3ccccc3[nH]2)[nH]c2cc(Cl)cc(Cl)c12", "Inhibition": 59}
{"compound": "O=C(Nc1cccc(Cl)c1)N[C@H]1CCN(Cc2ccc(OCCCN3CCCCC3)cc2)C1", "Inhibition": 15}
{"compound": "CN(Cc1cc(C(F)(F)F)cc(C(F)(F)F)c1)C(=O)C(Cc1ccc(F)cc1)C1CCCNC1", "note": "(stereo not given)", "Inhibition": 10}
{"compound": "COc1cc(Cc2cnc(N)nc2N)cc(OCCCCC2SC(=O)NC2=O)c1Br", "note": "(stereo not given)", "Inhibition": 15}
{"compound": "O=C1C(=Cc2c(O)ccc3ccccc23)SC(=NCc2ccccc2)N1Cc1ccccc1", "Inhibition": 0}
{"compound": "O=C(Nc1ccc2nc3n(c(=O)c2c1)CCCCC3)C(=O)N1CCC(Cc2ccccc2)CC1", "Inhibition": 12}
{"compound": "CN1CCCN(c2ccnc3cc4c(cc23)N(C(=O)c2ccc(C(F)(F)F)cc2)CC4)CC1.Cl", "Inhibition": 10}
{"compound": "O=C(Nc1ccc(Br)cc1)Nc1ccc(Cn2ncc(N3CCCNCC3)c(Cl)c2=O)cc1.O=C(O)C(F)(F)F", "Inhibition": 0}
{"compound": "COc1cc2nccc(Nc3ccc(Oc4ccccc4)cc3)c2cc1OC.Cl", "Inhibition": 13}
{"compound": "O=C(Nc1cccc(-c2ccc(-c3nc4cc(C(F)(F)F)ccc4[nH]3)cc2)c1)c1cccnc1", "Inhibition": 73}
{"compound": "Cc1ccc(NC(C)C(=O)Nc2ccccc2)cc1S(=O)(=O)N1CCCCCC1", "note": "(stereo not given)", "Inhibition": 12}
{"compound": "CCN(CC)Cc1ccc2c(=O)cc(CCc3cccc(F)c3F)n(CC(=O)N(Cc3ccc(-c4ccc(C(F)(F)F)cc4)cc3)C(C)C)c2c1.O=C(O)C(O)C(O)C(=O)O", "Inhibition": 82}
{"compound": "O=C(Nc1cccc(C(F)(F)F)c1)NC1CCN(c2ccnc3cc(Cl)ccc23)CC1.O=C(O)C(F)(F)F", "Inhibition": 13}
{"compound": "Cc1ccc(Cn2cnc3cc(C(=O)Nc4ccc(-c5cccc(CN(C)C)c5)cc4)ccc3c2=O)o1", "Inhibition": 22}
{"compound": "COc1cc2nc(NCC3CCCCC3)nc(NCc3ccccc3)c2cc1OC", "Inhibition": 18}
{"compound": "CNC(=O)c1ccccc1Nc1nc(Nc2ccc(N3CCN(C)CC3)nc2)ncc1C.Cl", "Inhibition": 75}
